Rows were chosen to be rich in hits. Some 12% of all compounds tested hit in one or more screens of this group.
BAZ2B inh: blocks human BAZ2B. Q9UIF8. AlphaScreen BAZ2B-H3K14Ac peptide displacement. Potency, µM (top dose mostly 114 µM), actives largely listed as inhibitors. 360,000 tested, 4.4% active. AID 504333; note: nearly all actives have a fitted effect of over 60% in size
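Protein-peptide AlphaScreen: BAZ2B 50 nM, b-H3K14Ac 50 nM, 1x PBS pH 7.4 + 0.01% Tween-20. Preincubation 30 min RT; cpd 30 min RT (top 110 uM); beads 20 min RT, light-protected.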
HP1b binding inh: HP1-beta chromodomain-methylated histone interaction inhibition; AlphaScreen HP1-beta / biotin-H3K9me3 peptide binding; Potency, µM (highest dose often 114 µM), actives largely listed as inhibitors; 390,000 tested, 0.56% active; note: nearly all actives have a fitted effect of over 70% in size
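AlphaScreen: HP1-beta (50 nM) preformed 30 min with biotin-H3(1-18)K9me3 peptide (50 nM) in PBS pH 7.4, 0.01% Tween-20. Compound added for 30 min at RT, then streptavidin donor/nickel chelate acceptor beads (10 ug/mL) for 30 min.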
G9a block: inhibitors of human histone lysine methyltransferase G9a; Q96KQ7; G9a H3K9 monomethylation, AlphaScreen, 2 h; Potency, µM (series often up to 102 µM), hits mostly inhibitors; 350,000 tested, 8.8% active; AID 504332; note: nearly all actives have a fitted effect of over 75% in size
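G9a (20 nM) was preincubated 15 min with compound, then reacted 2 h at room temperature with 500 nM biotin-H3K9 peptide and 20 µM SAM. Monomethyl-H3K9 detected by AlphaScreen using anti-H3K9me1 antibody.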
Sfp inh: inhibitors of Bacillus subtilis Sfp phosphopantetheinyl transferase. Q9F4F7. Biochemical Sfp PPTase activity, qHTS. Potency, µM, most hits filed as inhibitors. 310,000 tested, 3.5% active;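 note: the enzyme is Sfp with the accession as filed and its product quenches rhodamine fluorescence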
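With Hepes-Na pH 7.6 buffer containing 10 mM MgCl2, Sfp (15 nM) modified BHQ-2-YbbR (12.5 uM) using rhodamine-CoA (5 uM). Two reads 30 minutes apart at 525/598 nm yielded each well's rate.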
JMJD2A Tudor: blocks the human JMJD2A Tudor domain; 390,000 tested, 4.4% active; AlphaScreen JMJD2A-Tudor / H3K4me3 peptide binding; Potency, µM (highest dose often 114 µM), actives largely listed as inhibitors; O75164; note: nearly all actives have a fitted effect of over 50% in size
Large screens that a line does not name were inactive; ! = not active in a repeat. Calls come from the whole dose curve; as a rule, active = well fitted curve in the direction sought with a large enough effect; inconclusive = small, poorly fitted or top-dose-only effect, or another doubt; inactive = no such curve, though single readings can be large; an effect the other way counts as inactive or inconclusive.

COc1ccc(CCN2CC(C(=O)OCC(=O)N(C)CC(=O)Nc3ccccc3Cl)CC2=O)cc1OC (configuration not stated)	none (no result: BAZ2B inh, G9a block, Sfp inh)
O=C(NN1C(=O)/C(=C/C=C/c2ccco2)SC1=S)c1ccncc1	BAZ2B inh 5.6µM, HP1b binding inh 13µM, G9a block 4µM, Sfp inh 7.9µM, JMJD2A Tudor 14µM
NC(=S)NCCC[C@H](N)C(=O)O	G9a block 1.7µM!, Sfp inh 56µM (no result: BAZ2B inh, HP1b binding inh, JMJD2A Tudor)
COCCN(CCOC)C(=O)c1ccc(SCc2ccc(C)cc2)c([N+](=O)[O-])c1	BAZ2B inh inconclusive, G9a block 56µM
Cc1cccc(N=c2c([N+](=O)[O-])nn(-c3ccc(Cl)cc3)n2O)c1	BAZ2B inh 10µM, G9a block 28µM
CCOc1ccc(NC(=O)CC2SC(=O)N(c3ccccc3)C2=O)cc1 (configuration not stated)	BAZ2B inh inconclusive, Sfp inh 10µM (no result: G9a block)
COc1ccc(N2CCN(CC(O)COc3ccc4c(c3)CCC4)CC2)cc1 (configuration not stated)	BAZ2B inh 35.5µM, HP1b binding inh inconclusive, G9a block inconclusive, JMJD2A Tudor 56.2µM
O=C(CSc1nnc2scc(-c3ccccc3)n12)Nc1nsc(-c2ccccc2)n1	BAZ2B inh 56µM, G9a block inconclusive, Sfp inh 32µM, JMJD2A Tudor inconclusive
CCCNC(=O)c1nnsc1S(=O)(=O)c1ccc(Cl)cc1	G9a block 13µM, Sfp inh 13µM
Cc1ccc(C(C)C)c(OCC(=O)N/N=C/c2cccn2C)c1	BAZ2B inh 25µM, HP1b binding inh inconclusive, JMJD2A Tudor inconclusive (no result: G9a block)
COc1nsnc1NS(=O)(=O)c1ccc(NC(=S)NC(=O)c2ccncc2)cc1	Sfp inh 79µM
COc1cc2c(c(OC)c1OC)-c1c(cc3c(c1OC)OCO3)CC(C)C(C)(O)C2OC(=O)c1ccccc1 (configuration not stated)	none (no result: BAZ2B inh, HP1b binding inh, G9a block, JMJD2A Tudor)
O=C(CSc1nnc(-c2ccccc2)c(-c2ccccc2)n1)Nc1ncc(Cl)cc1Cl	BAZ2B inh inconclusive, G9a block 14µM
COc1ccccc1OCC(=O)NCC1(N(C)C)CCCCC1	none (no result: Sfp inh)
CC(C)(C)NCCOc1ccc2ccccc2c1	none
O=C1C=C(Nc2ccc(O)cc2)C(=O)c2ccccc21	BAZ2B inh 28µM, JMJD2A Tudor inconclusive (no result: G9a block)
Cc1ccc(-c2nc(S(=O)(=O)c3ccc(C)cc3)c(SCC(=O)Nc3ccc(F)cc3)o2)cc1	none (no result: Sfp inh)
O=C(Cc1ccc(Cl)cc1)Nc1ccc(C(=O)N2CCCCC2)cc1	none
CCC(C)C(N)C1=NC(C(=O)N[C@@H](CC(C)C)C(=O)N[C@H](CCC(=O)[O-])C(=O)N[C@H](C(=O)N[C@H]2CCCCNC(=O)[C@H](CC(N)=O)NC(=O)[C@@H](CC(=O)[O-])NC(=O)[C@H](Cc3cnc[nH]3)NC(=O)[C@@H](Cc3ccccc3)NC(=O)[C@H]([C@@H](C)CC)NC(=O)[C@@H](CCCN)NC2=O)[C@@H](C)CC)CS1.[Zn+2] (some centres not stated)	HP1b binding inh 12.6µM, JMJD2A Tudor 2.82µM (no result: BAZ2B inh, G9a block, Sfp inh)
Cc1cc(NC(=O)Nc2ccc3c(ccn3C)c2)sn1	Sfp inh 79.4µM, JMJD2A Tudor inconclusive (no result: BAZ2B inh)
CCc1nnc(NC(=O)CN2CC(C)OC(C)C2)s1 (configuration not stated)	none
Cn1c(=O)c2[nH]c(N/N=C(/C#N)C(N)=O)nc2n(C)c1=O	BAZ2B inh inconclusive, G9a block 14µM, Sfp inh 56µM
COc1ccc(F)cc1C(=O)C1CCCN(Cc2cnc(N3CCCC3)s2)C1 (configuration not stated)	none (no result: G9a block)
CCOC(=O)C1=C(CN2CCN(c3ccccc3)CC2)NC(=O)NC1c1ccc(C)cc1 (configuration not stated)	none (no result: BAZ2B inh, Sfp inh)
CC(C)CC1(C(=O)O)NC(c2ccccc2O)C2C(=O)N(C(C)C)C(=O)C21 (configuration not stated)	none
O=c1[nH]c2cc(Cl)c(Cl)cc2[nH]c1=O	none (no result: BAZ2B inh, HP1b binding inh, JMJD2A Tudor)
COc1cccc(CNC(=O)c2ccc3c(c2)nc2n3CCC(C)C2)c1OC (configuration not stated)	none (no result: Sfp inh)
CCOc1ccc(CCNC(=O)CS(=O)Cc2nc(-c3ccccc3C)oc2C)cc1OCC (configuration not stated)	G9a block inconclusive
c1ccc(Cn2cnc3ccccc32)cc1	none
CCCCn1c(N)c(N(CCOC)C(=O)CN(C)S(=O)(=O)c2ccc(F)cc2)c(=O)[nH]c1=O	none (no result: Sfp inh)
Cc1ccc(C(C)C)cc1OCCOCCN1CCCC1	BAZ2B inh inconclusive, HP1b binding inh inconclusive, G9a block 12.6µM, JMJD2A Tudor 7.08µM
CN(C)c1ccc(C(CNC(=O)c2ccccc2Cl)N2CCCC2)cc1 (configuration not stated)	G9a block inconclusive (no result: Sfp inh)
Cc1cc(C)n2nc(CNC(=O)c3cccc(Cl)c3)nc2n1	none (no result: Sfp inh)
CCN(C=NC1=NN(c2cccc(C(F)(F)F)c2)CC1)CC	BAZ2B inh 50µM, HP1b binding inh inconclusive, G9a block inconclusive, JMJD2A Tudor 50µM
Cc1cc(N2CCCC2)ccc1/C=C1/C(=O)N(C)C(=S)N1C	BAZ2B inh 1.6µM, HP1b binding inh inconclusive, G9a block 2.5µM, JMJD2A Tudor inconclusive

Assay outcomes as filed in PubChem BioAssay.
